The panel holds about 83,000 compounds, 20% with a hit somewhere; the sample as a whole holds those more often.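 Activity criterion: percent growth below 10, measured after cells in 96-well plates were exposed to a single compound concentration for 48 hours.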 The source made the active and inactive calls.
tested on: BT-549 breast; test: NCI-60 one-dose screen, 48 h (100 = growth as untreated, 0 = no growth, -100 = all killed); conditions: 10 µM unless noted

Q: How did the growth turn out when `COc1cc2ncnc(-n3ncc4cc(NC(=O)Nc5ccccc5)ccc43)c2cc1OC` was run?
A: 24.9% (inactive)

Q: How did the growth turn out when `CC1(c2ccc(Br)cc2)NC(=O)NC1=O` (stereo not given) was run?
A: 90.4% (inactive)

Q: With `O=C(N/N=C\c1ccc(Cl)cc1)C(=O)N/N=C\c1ccc(Cl)cc1` as the compound, how does the growth read?
A: 95.4% (inactive)

Q: `COc1cc(-c2nc(/C=C3/C(=O)Nc4ccccc43)c3ccccn23)cc(OC)c1OC` was tested. Which growth did it give?
A: 94% (inactive)

Q: Which growth does the source give for `CCCCN(CCCC)c1ccc(C(=O)O)cc1` here?
A: 97% (inactive)

Q: How did the growth turn out when `COC(=O)c1c[n+]([O-])ccc1OC` was run?
A: 111% (inactive)

Q: Which growth does the source give for `CC(=O)O.[In]` here?
A: 105% (inactive)

Q: With `Cc1nnc(/N=C2\NC(=O)/C(=C/C=C/c3ccccc3)S2)s1` as the compound, how does the growth read?
A: 52.2% (inactive)

Q: Which growth does the source give for `CC(=O)N1N=C(c2ccc(Cl)cc2)CC1c1cn(-c2ccccc2)nc1-c1ccc([N+](=O)[O-])cc1` (stereo not given) here?
A: 89.7% (inactive)

Q: Which growth does the source give for `O=C1Nc2ccccc2/C1=C/c1cn(CC(O)Cn2cc(/C=C3\C(=O)Nc4ccccc43)c3ccccc32)c2ccccc12` (stereo not given) here?
A: -55.3% (active)

Q: For `Nc1nc2c(c3ncncc13)C(c1cccc(C(F)(F)F)c1)Cc1ncncc1-2` (stereo not given), which growth is on record?
A: 30.1% (inactive)

Q: With `O=C(Nc1ccccc1)Nc1ccc(Nc2ncnc3sc4c(c23)CCCC4)cc1` as the compound, how does the growth read?
A: 109% (inactive)

Q: `O=C(/C=C\c1ccc(NCc2ccc(C(=O)O)cc2)cc1)CCl` was tested. Which growth did it give?
A: 64.3% (inactive)

Q: For `CCCC(C)c1cc(Cc2cc(Cl)cc(Cl)c2O)c(O)c(Cc2cc(Cl)cc(Cl)c2O)c1` (stereo not given), which growth is on record?
A: -14.9% (active)

Q: How did the growth turn out when `CCC(C)(CC)c1ccc(O)c(C)c1` was run?
A: 98.9% (inactive)

Q: How did the growth turn out when `CC1(C)CC(=O)C2=C(C1)Oc1nc(N)c(C#N)c(N)c1C2c1ccc(F)cc1` (stereo not given) was run?
A: 100% (inactive)

Q: With `CCOc1ccc(/C=N/NC(=O)c2cccc3ccccc23)cc1OCC` as the compound, how does the growth read?
A: 86.5% (inactive)

Q: How did the growth turn out when `CCN(CC)C(=O)C1(C)CCCC2(C)c3cc(OC(C)=O)ccc3CCC12` (stereo not given) was run?
A: 95.4% (inactive)

Q: For `COc1ccc(-c2nc(SCC(C)C)nc(Nc3ccc(C(=O)O)cc3)c2C#N)cc1`, which growth is on record?
A: 85.6% (inactive)

Q: With `O=C(/C=C/c1cccc(O)c1)c1cccc(-n2cc(-c3ccc(Cl)cc3)[nH]c2=O)c1` as the compound, how does the growth read?
A: -42.5% (active)

Q: `CC(O)c1cc[cH-]c1.[Fe+2].c1cc[cH-]c1` (stereo not given) was tested. Which growth did it give?
A: 95.5% (inactive)

Q: `CC1(C)C(O)NC(Cl)=C(C#N)C1(C#N)C#N` (stereo not given) was tested. Which growth did it give?
A: 104% (inactive)

Q: Which growth does the source give for `COC(=O)C(C)[C@H]1CC[C@@H]2[C@]1(C)CC=C1[C@]23C=C[C@]2(C[C@@H](OC(C)=O)CC[C@]12C)C(C(=O)OC)C3C(=O)OC` (stereo not given in full) here?
A: 101% (inactive)

Q: For `CC(C)C(=O)c1ccc(Cl)s1`, which growth is on record?
A: 104% (inactive)

Q: With `CC1=C(C)C(=O)C(C(C)C2=C(C)C(=O)C(C)=C(C)C2=O)=C(C)C1=O` as the compound, how does the growth read?
A: 83.5% (inactive)

Q: With `Cc1ccc2c(O)c(O)cc(NC(C)CCCN)c2n1` (stereo not given) as the compound, how does the growth read?
A: 91.1% (inactive)

Q: Which growth does the source give for `O=S(=O)(Cc1cccc2c(CS(=O)(=O)c3ccc(Cl)cc3)cccc12)c1ccc(Cl)cc1` here?
A: 105% (inactive)

Q: With `C=CN(C)S(C)(=O)=O` as the compound, how does the growth read?
A: 46.8% (inactive)

Q: `CCCCCCCCCCCCCCCCC(=O)O.CCCCCCCCCCCCCCCCCC(=O)O.CCCCCCCCCCCCCCCCCC(=O)O.CCCCCCCCCCCCCCCCCC(=O)O.CCCCCCCCCCCCCCCCCC(=O)O.CO[CH-]OC12COC1CC(O)C1(C)C(O)C(OC(C)O)C3=C(C)C(OC(=O)C(O)C([NH-])c4ccccc4)CC(O)(C(OC(=O)c4ccccc4)C21)C3(C)C.[Cu+].[Zn].[Zn].[Zn].[Zn].[Zn]` (stereo not given) was tested. Which growth did it give?
A: 46.2% (inactive)

Q: How did the growth turn out when `COc1ccccc1Cn1cc2c(c1)-c1oncc1CC2` was run?
A: 67.4% (inactive)

Q: With `CC(=O)OCC(=O)[C@@]1(O)[C@H](C)C[C@H]2[C@@H]3C=C(C)C4=Cc5c(cnn5-c5ccc(F)cc5)C[C@]4(C)[C@H]3[C@@H](O)C[C@@]21C` as the compound, how does the growth read?
A: 54.8% (inactive)

Q: With `O=C(/C=C\c1ccccc1Cl)c1ccccc1` as the compound, how does the growth read?
A: 92% (inactive)

Q: For `CCOC(=O)C(C)C(C)(O)c1ccccc1` (stereo not given), which growth is on record?
A: 105% (inactive)

Q: With `CCCCCCCCCCCCCCCCCC1=NCCN1CS(=O)(=O)O` as the compound, how does the growth read?
A: 93.5% (inactive)

Q: Which growth does the source give for `CCCCCCCCCCCC(=O)OC(C)C(=O)Nc1ccccc1` (stereo not given) here?
A: 82% (inactive)

Q: Which growth does the source give for `CCCCCCCCCCC1OC(C)CC(C)O1` (stereo not given) here?
A: 101% (inactive)

Q: For `COc1cc(OC)c(/C=C/c2ccc3ccccc3[n+]2C)c(OC)c1`, which growth is on record?
A: -0.0814% (active)

Q: With `CCOC(=O)c1cc(C(=O)c2ccc(Br)cc2)n2cc(C)cc(C)c12` as the compound, how does the growth read?
A: 79% (inactive)

Q: How did the growth turn out when `Cc1ccc(OCCn2ccc(=O)n(CCOc3ccc(Cl)cc3C(=O)c3cc(C)cc(C)c3)c2=O)cc1` was run?
A: 55.1% (inactive)

Q: For `O=C1C(Cl)=C(SC2=NCCN2)C(=O)c2ccccc21`, which growth is on record?
A: 90.3% (inactive)

tested on: MDA-MB-435 melanoma; test: as above; conditions: 10 µM unless noted

Q: For `COc1cc2ncnc(-n3ncc4cc(NC(=O)Nc5ccccc5)ccc43)c2cc1OC`, which growth is on record?
A: 31.6% (inactive)

Q: How did the growth turn out when `CC1(c2ccc(Br)cc2)NC(=O)NC1=O` (stereo not given) was run?
A: 113% (inactive)

Q: With `O=C(N/N=C\c1ccc(Cl)cc1)C(=O)N/N=C\c1ccc(Cl)cc1` as the compound, how does the growth read?
A: 108% (inactive)

Q: How did the growth turn out when `COc1cc(-c2nc(/C=C3/C(=O)Nc4ccccc43)c3ccccn23)cc(OC)c1OC` was run?
A: 55.6% (inactive)

Q: For `CCCCN(CCCC)c1ccc(C(=O)O)cc1`, which growth is on record?
A: 102% (inactive)

Q: With `COC(=O)c1c[n+]([O-])ccc1OC` as the compound, how does the growth read?
A: 102% (inactive)

Q: For `CC(=O)O.[In]`, which growth is on record?
A: 102% (inactive)

Q: `Cc1nnc(/N=C2\NC(=O)/C(=C/C=C/c3ccccc3)S2)s1` was tested. Which growth did it give?
A: 16.3% (inactive)

Q: Which growth does the source give for `CC(=O)N1N=C(c2ccc(Cl)cc2)CC1c1cn(-c2ccccc2)nc1-c1ccc([N+](=O)[O-])cc1` (stereo not given) here?
A: 98.1% (inactive)

Q: `O=C1Nc2ccccc2/C1=C/c1cn(CC(O)Cn2cc(/C=C3\C(=O)Nc4ccccc43)c3ccccc32)c2ccccc12` (stereo not given) was tested. Which growth did it give?
A: -87.6% (active)

Q: For `Nc1nc2c(c3ncncc13)C(c1cccc(C(F)(F)F)c1)Cc1ncncc1-2` (stereo not given), which growth is on record?
A: -24.7% (active)

Q: How did the growth turn out when `O=C(Nc1ccccc1)Nc1ccc(Nc2ncnc3sc4c(c23)CCCC4)cc1` was run?
A: 112% (inactive)

Q: `O=C(/C=C\c1ccc(NCc2ccc(C(=O)O)cc2)cc1)CCl` was tested. Which growth did it give?
A: 89.5% (inactive)

Q: With `CCCC(C)c1cc(Cc2cc(Cl)cc(Cl)c2O)c(O)c(Cc2cc(Cl)cc(Cl)c2O)c1` (stereo not given) as the compound, how does the growth read?
A: 7.24% (active)

Q: `CCC(C)(CC)c1ccc(O)c(C)c1` was tested. Which growth did it give?
A: 109% (inactive)

Q: `CC1(C)CC(=O)C2=C(C1)Oc1nc(N)c(C#N)c(N)c1C2c1ccc(F)cc1` (stereo not given) was tested. Which growth did it give?
A: 112% (inactive)

Q: Which growth does the source give for `CCOc1ccc(/C=N/NC(=O)c2cccc3ccccc23)cc1OCC` here?
A: 111% (inactive)

Q: How did the growth turn out when `CCN(CC)C(=O)C1(C)CCCC2(C)c3cc(OC(C)=O)ccc3CCC12` (stereo not given) was run?
A: 72.9% (inactive)

Q: Which growth does the source give for `COc1ccc(-c2nc(SCC(C)C)nc(Nc3ccc(C(=O)O)cc3)c2C#N)cc1` here?
A: 99.5% (inactive)

Q: Which growth does the source give for `O=C(/C=C/c1cccc(O)c1)c1cccc(-n2cc(-c3ccc(Cl)cc3)[nH]c2=O)c1` here?
A: -9.55% (active)

Q: With `CC(O)c1cc[cH-]c1.[Fe+2].c1cc[cH-]c1` (stereo not given) as the compound, how does the growth read?
A: 104% (inactive)

Q: Which growth does the source give for `CC1(C)C(O)NC(Cl)=C(C#N)C1(C#N)C#N` (stereo not given) here?
A: 113% (inactive)

Q: How did the growth turn out when `COC(=O)C(C)[C@H]1CC[C@@H]2[C@]1(C)CC=C1[C@]23C=C[C@]2(C[C@@H](OC(C)=O)CC[C@]12C)C(C(=O)OC)C3C(=O)OC` (stereo not given in full) was run?
A: 95.1% (inactive)

Q: Which growth does the source give for `CC(C)C(=O)c1ccc(Cl)s1` here?
A: 106% (inactive)

Q: How did the growth turn out when `CC1=C(C)C(=O)C(C(C)C2=C(C)C(=O)C(C)=C(C)C2=O)=C(C)C1=O` was run?
A: 98.1% (inactive)

Q: Which growth does the source give for `Cc1ccc2c(O)c(O)cc(NC(C)CCCN)c2n1` (stereo not given) here?
A: 114% (inactive)

Q: Which growth does the source give for `O=S(=O)(Cc1cccc2c(CS(=O)(=O)c3ccc(Cl)cc3)cccc12)c1ccc(Cl)cc1` here?
A: 77.7% (inactive)

Q: With `C=CN(C)S(C)(=O)=O` as the compound, how does the growth read?
A: -35.4% (active)

Q: For `CCCCCCCCCCCCCCCCC(=O)O.CCCCCCCCCCCCCCCCCC(=O)O.CCCCCCCCCCCCCCCCCC(=O)O.CCCCCCCCCCCCCCCCCC(=O)O.CCCCCCCCCCCCCCCCCC(=O)O.CO[CH-]OC12COC1CC(O)C1(C)C(O)C(OC(C)O)C3=C(C)C(OC(=O)C(O)C([NH-])c4ccccc4)CC(O)(C(OC(=O)c4ccccc4)C21)C3(C)C.[Cu+].[Zn].[Zn].[Zn].[Zn].[Zn]` (stereo not given), which growth is on record?
A: 10.9% (inactive)

Q: Which growth does the source give for `COc1ccccc1Cn1cc2c(c1)-c1oncc1CC2` here?
A: -53.7% (active)

Q: Which growth does the source give for `CC(=O)OCC(=O)[C@@]1(O)[C@H](C)C[C@H]2[C@@H]3C=C(C)C4=Cc5c(cnn5-c5ccc(F)cc5)C[C@]4(C)[C@H]3[C@@H](O)C[C@@]21C` here?
A: 23.3% (inactive)

Q: With `O=C(/C=C\c1ccccc1Cl)c1ccccc1` as the compound, how does the growth read?
A: 90.5% (inactive)

Q: How did the growth turn out when `CCOC(=O)C(C)C(C)(O)c1ccccc1` (stereo not given) was run?
A: 102% (inactive)

Q: For `CCCCCCCCCCCCCCCCCC1=NCCN1CS(=O)(=O)O`, which growth is on record?
A: -19.9% (active)

Q: Which growth does the source give for `CCCCCCCCCCCC(=O)OC(C)C(=O)Nc1ccccc1` (stereo not given) here?
A: 106% (inactive)

Q: Which growth does the source give for `CCCCCCCCCCC1OC(C)CC(C)O1` (stereo not given) here?
A: 107% (inactive)

Q: Which growth does the source give for `COc1cc(OC)c(/C=C/c2ccc3ccccc3[n+]2C)c(OC)c1` here?
A: -30.6% (active)

Q: With `CCOC(=O)c1cc(C(=O)c2ccc(Br)cc2)n2cc(C)cc(C)c12` as the compound, how does the growth read?
A: 102% (inactive)

Q: How did the growth turn out when `Cc1ccc(OCCn2ccc(=O)n(CCOc3ccc(Cl)cc3C(=O)c3cc(C)cc(C)c3)c2=O)cc1` was run?
A: -3.9% (active)

Q: `O=C1C(Cl)=C(SC2=NCCN2)C(=O)c2ccccc21` was tested. Which growth did it give?
A: 62.7% (inactive)

Reference: PubChem BioAssay (NCI)
